Measurements: PubChem BioAssay (Tox21)
Results filed as inconclusive are left out. A structure can be active in one record and inactive in another. Activity calls are given as the source filed them. Unless noted, calls come from the whole dose curve; as a rule, active = well fitted cell-killing curve with a large enough effect in the repeat runs; inconclusive = weak or mixed curves, or effect the other way; inactive = no such curve, though single readings can be large or run the other way.
% is set by controls: 0 for no effect and ±100 for the full control effect.

Target: Vitamin D3 receptor (Homo sapiens) (UniProt P11473)
Sequence (P11473 whole entry, looked up): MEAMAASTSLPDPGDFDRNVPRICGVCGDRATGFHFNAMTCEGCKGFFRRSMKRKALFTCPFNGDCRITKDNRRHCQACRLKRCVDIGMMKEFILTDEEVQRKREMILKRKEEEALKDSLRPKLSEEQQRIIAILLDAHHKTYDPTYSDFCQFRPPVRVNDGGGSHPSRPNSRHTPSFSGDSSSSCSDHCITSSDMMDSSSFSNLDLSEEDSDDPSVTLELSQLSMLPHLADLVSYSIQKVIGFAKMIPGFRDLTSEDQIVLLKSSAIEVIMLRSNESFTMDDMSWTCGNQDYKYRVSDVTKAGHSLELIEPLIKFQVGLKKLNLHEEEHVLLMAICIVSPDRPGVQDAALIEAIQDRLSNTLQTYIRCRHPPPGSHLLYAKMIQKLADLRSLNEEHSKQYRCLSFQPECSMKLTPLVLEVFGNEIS
Assay: qHTS assay to identify small molecule antagonists of the vitamin D receptor (VDR) signaling pathway (AID 743223; active = well fitted inhibition curve with a large enough effect in the signal ratio in the repeat runs, not every such curve was filed as active; the % refers to the signal ratio)
Details: VDR-UAS-bla HEK293T, beta-lactamase FRET ratio, 16 h; series mostly up to 61 µM; activity change, negative = inhibition: at the top concentration
Method in brief: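 VDR-bla cells were plated, incubated 4 h at 37C, then given compound and 1alpha,25-dihydroxyvitamin D3 (3 nM final). After 16 h at 37C, LiveBLAzer B/G FRET substrate was added for 2 h at room temperature and fluorescence read.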
For `CC(COc1ccc(C(C)(C)C)cc1)OS(=O)OCCCl` (stereo not given), the “activity change, negative = inhibition” value was -3.05% [at 78.8 µM] (inactive).
For `Cc1ccc(Nc2nccc(N(C)c3ccc4c(C)n(C)nc4c3)n2)cc1S(N)(=O)=O`, the “activity change, negative = inhibition” value was -6.95% (inactive).
With `CCOCCn1c(C2CCN(CCc3ccc(C(C)(C)C(=O)O)cc3)CC2)nc2ccccc21` the “activity change, negative = inhibition” value was 0.994% (inactive).
With `O=C(O)c1ccccc1NCCc1ccccc1` the “activity change, negative = inhibition” value was 7.88% (inactive).
For `O=C(N[C@@H](c1ccccc1)[C@@H]1CCCCN1)c1cccc(C(F)(F)F)c1Cl`, the “activity change, negative = inhibition” value was -42.8% (inactive).
In the case of `COC(=O)CC(=O)C(C)(C)C`, the “activity change, negative = inhibition” value is reported as -7.01% (inactive).
For `CC(=O)[C@H]1CC[C@H]2[C@@H]3C[C@H](C)C4=CC(=O)CC[C@]4(C)[C@H]3[C@@H](O)C[C@]12C`, the “activity change, negative = inhibition” value was 27.5% (inactive).
With `CCNC(=O)N1CCN(CCCC(c2ccc(F)cc2)c2ccc(F)cc2)CC1` the “activity change, negative = inhibition” value was 29.7% (inactive).
In the case of `CCOC(=O)N1CCC(n2c(=O)[nH]c3cc(Cl)ccc32)CC1`, the “activity change, negative = inhibition” value is reported as 7.25% (inactive).
With `CCn1cc(C(=O)O)c(=O)c2cc(F)c(N3CCNCC3)nc21` the “activity change, negative = inhibition” value was 10.8% (inactive).
For `CN(C)C(=O)Nc1ccc(Oc2ccc(Cl)cc2)cc1`, the “activity change, negative = inhibition” value was -7.91% (inactive).
With `CCC(C(=O)OCCN(CC)CC)c1ccccc1` (stereo not given) the “activity change, negative = inhibition” value was 12.1% (inactive).
For `COC(=O)c1cc(S(N)(=O)=O)ccc1OC`, the “activity change, negative = inhibition” value was 5.83% (inactive).
For `COc1ccc(CCC(=O)c2c(O)cc(O[C@@H]3O[C@H](CO)[C@@H](O)[C@H](O)[C@H]3O[C@@H]3O[C@@H](C)[C@H](O)[C@@H](O)[C@H]3O)cc2O)cc1O`, the “activity change, negative = inhibition” value was -10.3% (inactive).
For `O=C(O)Cc1ccc(-c2ccccc2)cc1`, the “activity change, negative = inhibition” value was 6.27% (inactive).
For `CCCCN(CCCC)C(=S)SSC(=S)N(CCCC)CCCC`, the “activity change, negative = inhibition” value was -6.38% (inactive).
For `CC(CCO)CCc1ccccc1` (stereo not given), the “activity change, negative = inhibition” value was -6.4% (inactive).
For `C[Si]1(C)O[Si](C)(C)O[Si](C)(C)O1`, the “activity change, negative = inhibition” value was -17% (inactive).

Test system: not listed separately
Assay: qHTS assay to identify small molecule agonists of the vitamin D receptor (VDR) signaling pathway - cell viability counter screen (AID 743224); note: nearly all actives have a fitted effect of over 50% in size; note: potency is the fitted concentration of half-maximal effect
Details: VDR-bla HEK293T viability, CellTiter-Glo luminescence, 16 h; series mostly up to 62.6 µM; activity change, negative = cytotoxicity: at the top concentration
Method in brief: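 CellTiter-Glo viability readout on VDR-bla cells, measured after 16 h of compound treatment at 37C in the same wells.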
In the case of `CC(COc1ccc(C(C)(C)C)cc1)OS(=O)OCCCl` (stereo not given), the “activity change, negative = cytotoxicity” value is reported as -14.8% [at 81.1 µM] (inactive).
In the case of `Cc1ccc(Nc2nccc(N(C)c3ccc4c(C)n(C)nc4c3)n2)cc1S(N)(=O)=O`, the “activity change, negative = cytotoxicity” value is reported as -1.76% (inactive).
For `CN(C)CCOC1=Cc2ccccc2Sc2ccc(Cl)cc21`, the “activity change, negative = cytotoxicity” value was -20.8% (inactive).
With `CCOCCn1c(C2CCN(CCc3ccc(C(C)(C)C(=O)O)cc3)CC2)nc2ccccc21` the “activity change, negative = cytotoxicity” value was 10.8% (inactive).
With `CCCC(=O)O[C@]1(C(=O)COC(=O)CC)CC[C@H]2[C@@H]3CCC4=CC(=O)CC[C@]4(C)[C@H]3[C@@H](O)C[C@@]21C` the “activity change, negative = cytotoxicity” value was 10.8% [at 29.1 µM] (inactive).
For `Oc1ccc(Nc2ccccc2)cc1`, the Potency was 54.9 µM (active).
In the case of `O=C(O)c1ccccc1NCCc1ccccc1`, the “activity change, negative = cytotoxicity” value is reported as 0.583% (inactive).
In the case of `CCC(C)(C)C1CCC(O)CC1` (stereo not given), the “activity change, negative = cytotoxicity” value is reported as 2.01% (inactive).
For `O=C(N[C@@H](c1ccccc1)[C@@H]1CCCCN1)c1cccc(C(F)(F)F)c1Cl`, the Potency was 30.9 µM (active).
With `COC(=O)CC(=O)C(C)(C)C` the “activity change, negative = cytotoxicity” value was 6.4% (inactive).
In the case of `CC(=O)[C@H]1CC[C@H]2[C@@H]3C[C@H](C)C4=CC(=O)CC[C@]4(C)[C@H]3[C@@H](O)C[C@]12C`, the “activity change, negative = cytotoxicity” value is reported as 4.08% (inactive).
In the case of `COCc1c(C(C)C)nc(C(C)C)c(/C=C/[C@@H](O)C[C@@H](O)CC(=O)O)c1-c1ccc(F)cc1`, the “activity change, negative = cytotoxicity” value is reported as -5.25% (inactive).
For `O=C(Nc1ccccc1)Nc1ccccc1`, the “activity change, negative = cytotoxicity” value was -11.2% [at 81.1 µM] (inactive).
For `c1cc[c]([Bi]([c]2ccccc2)[c]2ccccc2)cc1`, the “activity change, negative = cytotoxicity” value was -26.8% (inactive).
With `CCOC(=O)N1CCC(n2c(=O)[nH]c3cc(Cl)ccc32)CC1` the “activity change, negative = cytotoxicity” value was -17.4% (inactive).
With `CCn1cc(C(=O)O)c(=O)c2cc(F)c(N3CCNCC3)nc21` the “activity change, negative = cytotoxicity” value was 1.14% (inactive).
For `CC(=O)OCC(=O)[C@@]12OC(C)(C)O[C@@H]1C[C@H]1[C@@H]3C[C@H](F)C4=CC(=O)C=C[C@]4(C)[C@@]3(F)[C@@H](O)C[C@@]12C`, the “activity change, negative = cytotoxicity” value was 10.3% (inactive).
In the case of `CCCCC1C(=O)N(c2ccccc2)N(c2ccc(O)cc2)C1=O` (stereo not given), the “activity change, negative = cytotoxicity” value is reported as -1.99% (inactive).
With `CN(C)C(=O)Nc1ccc(Oc2ccc(Cl)cc2)cc1` the “activity change, negative = cytotoxicity” value was -5.86% (inactive).
In the case of `CC[C@H](NC(=O)c1cc(F)ccc1NS(=O)(=O)c1cccc2cccnc12)c1ccccc1`, the “activity change, negative = cytotoxicity” value is reported as -20.9% (inactive).
In the case of `Nc1ccc(Cl)cc1[N+](=O)[O-]`, the “activity change, negative = cytotoxicity” value is reported as -10.7% (inactive).
With `Brc1cc(-c2ccc(Br)c(Br)c2Br)cc(Br)c1Br` the “activity change, negative = cytotoxicity” value was 12.7% (inactive).
For `O=C(O)C(Cc1cc(I)c(O)c(I)c1)c1ccccc1` (stereo not given), the “activity change, negative = cytotoxicity” value was 0.709% (inactive).
With `CC(C)(C)C(=O)C(Oc1ccc(Cl)cc1)n1ccnc1` (stereo not given) the “activity change, negative = cytotoxicity” value was -1.27% (inactive).
In the case of `C=CCOC(=O)/C=C\C(=O)OCC=C`, the “activity change, negative = cytotoxicity” value is reported as -0.123% [at 81.1 µM] (inactive).
With `NC(=O)N(O)[C@@H]1C=C[C@H](Oc2cccc(Oc3ccc(F)cc3)c2)C1` the “activity change, negative = cytotoxicity” value was -14.4% (inactive).
With `CCC(C(=O)OCCN(CC)CC)c1ccccc1` (stereo not given) the “activity change, negative = cytotoxicity” value was 7.45% (inactive).
In the case of `COC(=O)c1cc(S(N)(=O)=O)ccc1OC`, the “activity change, negative = cytotoxicity” value is reported as 0.212% (inactive).
For `COc1ccc(CCC(=O)c2c(O)cc(O[C@@H]3O[C@H](CO)[C@@H](O)[C@H](O)[C@H]3O[C@@H]3O[C@@H](C)[C@H](O)[C@@H](O)[C@H]3O)cc2O)cc1O`, the “activity change, negative = cytotoxicity” value was 2.91% (inactive).
For `O=C(O)Cc1ccc(-c2ccccc2)cc1`, the “activity change, negative = cytotoxicity” value was 6.19% (inactive).
In the case of `CCCCN(CCCC)C(=S)SSC(=S)N(CCCC)CCCC`, the Potency is reported as 12.2 µM (active).
For `CC(CCO)CCc1ccccc1` (stereo not given), the “activity change, negative = cytotoxicity” value was -0.651% (inactive).
With `COC(=O)c1cc(Cl)ccc1NS(=O)(=O)C(F)(F)F` the “activity change, negative = cytotoxicity” value was 13.9% (inactive).
In the case of `O=C(C(=O)c1ccccc1)c1ccccc1`, the “activity change, negative = cytotoxicity” value is reported as 1.71% (inactive).
With `Cc1oncc1C(=O)Nc1ccc(C(F)(F)F)cc1` the Potency was 38.9 µM (active) and inactive.
With `C[Si]1(C)O[Si](C)(C)O[Si](C)(C)O1` the “activity change, negative = cytotoxicity” value was -5.23% (inactive).
For `N#C/C(=C1\SCC(c2ccccc2Cl)S1)n1ccnc1` (stereo not given), the “activity change, negative = cytotoxicity” value was 0.318% (inactive).
